Assay results: PubChem BioAssay (Tox21)
Several values for one entry are separate records, joined by “and”; a condition that tells them apart may be missing. Equal values may be shown once. Results filed as inconclusive are left out. Entries that show only a call come without a potency. Where a structure was tested more than once in an assay, its records may differ in their call. Activity calls are given as the source filed them. Calls follow the shape of the dose curve; as a rule, active = well fitted curve in the direction sought with a large enough effect in the repeat runs; inconclusive = weak or mixed curves; inactive = no such curve, though single readings can be large; an effect the other way counts as inactive or inconclusive.

Key:
[1] = A CellTox Green Cytotoxicity Assay to monitor cytotoxicity in HEK293 cells - 8 hour (AID 1224884); also: nearly all actives have a fitted effect of over 35% in size; also: potency is read from the fitted curve at half-maximal effect
How it was run: (§1)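 Real-time, in one plate: 600 HEK293 cells/well with dead-cell DNA dye, pinned compound after 5 h, 37 C incubation over 40 h; viable cells give no appreciable fluorescence.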

[2] = qHTS RealTime-Glo MT Cell Viability Assay in HepG2 cells - 16 hour (AID 1224885); also: nearly all actives have a fitted effect of over 50% in size
How it was run: (§2)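 HepG2 cells (600/well) were dispensed with RealTime-Glo reagents, incubated 5 h at 37 °C, then treated with compounds in DMSO for up to 40 h. Nonlytic NanoLuc luminescence reflecting viable cells was read at each stated time point.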

[3] = qHTS RealTime-Glo MT Cell Viability Assay in HEK293 cells - 24 hour (AID 1224886); also: nearly all actives have a fitted effect of over 50% in size; also: potency is read from the fitted curve at half-maximal effect
How it was run: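 HEK293 cells seeded with NanoLuc/prosubstrate reagent, rested 5 h at 37 C, then dosed and kept at 37 C up to 40 h. Nonlytic real-time luminescence from viable cells read at 0, 8, 16, 24, 32 and 40 h.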

[4] = qHTS RealTime-Glo MT Cell Viability Assay in HEK293 cells - 8 hour (AID 1224887); also: top concentration of the series differs between compounds; nearly all actives have a fitted effect of over 50% in size
How it was run: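 Kinetic, non-lysing viability readout. Seed HEK293 (600/well) with reagent, incubate 5 h at 37 C/5% CO2, pin 23 nL compound in DMSO, incubate at 37 C, read luminescence at 0, 8, 16, 24, 32, 40 h.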

[5] = A CellTox Green Cytotoxicity Assay to monitor cytotoxicity in HEK293 cells - 16 hour (AID 1224888); also: nearly all actives have a fitted effect of over 35% in size
How it was run: as §1

[6] = qHTS RealTime-Glo MT Cell Viability Assay in HepG2 cells - 0 hour (AID 1224889); also: nearly all actives have a fitted effect of over 50% in size
How it was run: as §2

[7] = A CellTox Green Cytotoxicity Assay to monitor cytotoxicity in HepG2 cells - 8 hour (AID 1224890); also: nearly all actives have a fitted effect of over 45% in size
How it was run: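 Cytotoxicity was tracked as dead-cell DNA fluorescence in HepG2 cells treated with test compounds at 37 C; each time-point value comes from one kinetic series spanning 0, 8, 16, 24, 32 and 40 h.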

[8] = qHTS assay to identify small molecule antagonists of the estrogen receptor alpha (ER-alpha) signaling pathway using the BG1 cell line in the presence of 0.1 nM 17-beta-estradiol - cell viability counter screen (AID 1259241); also: nearly all actives have a fitted effect of over 40% in size
How it was run: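 VM7Luc4E2 cells (endogenous ER-alpha, 4×ERE-luciferase), hormone-starved 5 days in charcoal-stripped FBS, were treated with compounds plus 0.1 nM 17beta-estradiol for 22 hr at 37C; viability read in same wells as CellTiter-Fluor live-cell protease fluorescence.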

[9] = qHTS assay to identify small molecule antagonists of the androgen receptor (AR) signaling pathway using the MDA cell line in the presence of 0.5 nM R1881 - cell viability counter screen (AID 1259242); also: nearly all actives have a fitted effect of over 45% in size
How it was run: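 Cells seeded at 3,000/well and allowed 5 hr at 37C, 0% CO2 before compound transfer and R1881 (0.5 nM final) addition; 16 hr later, live-cell protease fluorescence indicated cytotoxicity.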

[10] = biological target: Androgen receptor (Homo sapiens) (UniProt P10275); experiment: qHTS assay to identify small molecule antagonists of the androgen receptor (AR) signaling pathway using the MDA cell line in the presence of 0.5 nM R1881 (AID 1259243); also: nearly all actives have a fitted effect of over 50% in size; also: potency is read from the fitted curve at half-maximal effect
Chain of Androgen receptor (Homo sapiens) (P10275 whole entry, looked up): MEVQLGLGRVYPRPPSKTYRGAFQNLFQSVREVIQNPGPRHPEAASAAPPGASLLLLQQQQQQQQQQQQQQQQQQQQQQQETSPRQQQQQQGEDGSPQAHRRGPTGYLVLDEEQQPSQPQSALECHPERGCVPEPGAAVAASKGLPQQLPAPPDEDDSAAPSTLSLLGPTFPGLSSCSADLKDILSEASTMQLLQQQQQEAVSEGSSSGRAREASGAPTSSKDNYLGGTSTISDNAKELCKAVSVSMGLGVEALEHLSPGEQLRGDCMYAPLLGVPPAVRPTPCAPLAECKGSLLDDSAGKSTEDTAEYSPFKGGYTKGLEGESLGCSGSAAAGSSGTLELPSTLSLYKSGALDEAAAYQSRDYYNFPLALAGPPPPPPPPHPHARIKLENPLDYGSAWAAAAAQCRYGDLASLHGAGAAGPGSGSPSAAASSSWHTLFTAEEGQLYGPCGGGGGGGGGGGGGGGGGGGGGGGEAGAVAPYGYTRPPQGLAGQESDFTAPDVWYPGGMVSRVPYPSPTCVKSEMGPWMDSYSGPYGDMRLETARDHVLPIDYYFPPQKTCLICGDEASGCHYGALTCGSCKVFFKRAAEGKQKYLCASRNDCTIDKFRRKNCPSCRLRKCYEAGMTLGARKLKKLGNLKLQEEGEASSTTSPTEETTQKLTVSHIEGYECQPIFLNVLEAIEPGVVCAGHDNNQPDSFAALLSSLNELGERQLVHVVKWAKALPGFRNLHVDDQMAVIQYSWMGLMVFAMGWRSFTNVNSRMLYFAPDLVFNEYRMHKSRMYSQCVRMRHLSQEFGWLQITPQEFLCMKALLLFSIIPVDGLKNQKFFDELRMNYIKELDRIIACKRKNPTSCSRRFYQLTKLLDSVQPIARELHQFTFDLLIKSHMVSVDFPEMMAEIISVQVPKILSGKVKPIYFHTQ
How it was run: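 Luminescence from an AR/GR-responsive MMTV-luciferase construct in MDA-kb2 breast carcinoma cells, read 30 min after ONE-Glo, following 16 hr co-treatment with compounds and 0.5 nM R1881.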

NCC(O)c1ccc(O)cc1 (stereo unspecified)
Potency [1]: inactive
outcome [2]: inactive
Potency [3]: inactive
outcome [4]: inactive
Potency [5]: inactive
outcome [6]: inactive
Potency [7]: inactive
Potency [8]: inactive
outcome [9]: inactive

O=C(NC(=O)c1c(F)cccc1F)Nc1cc(Cl)c(OC(F)(F)C(F)C(F)(F)F)cc1Cl (stereo unspecified)
Potency [1]: inactive
outcome [2]: inactive
Potency [3]: inactive
outcome [4]: inactive
Potency [5]: inactive
outcome [6]: inactive
Potency [7]: inactive
Potency [8]: inactive
outcome [9]: inactive
Potency [10]: 19.3 µM (active) and 26.6 µM (active)

COc1ccc2c3c1O[C@H]1[C@@H](O)C=C[C@H]4[C@@H](C2)N(C)CC[C@@]341
Potency [1]: inactive
outcome [2]: inactive
Potency [3]: 48.2 µM (active) and inactive
outcome [4]: inactive
Potency [5]: inactive
outcome [6]: inactive
Potency [7]: inactive
Potency [8]: inactive
outcome [9]: inactive

COCCl
Potency [1]: 22.7 µM (active) and inactive
outcome [2]: inactive
Potency [3]: inactive
outcome [4]: inactive
Potency [5]: inactive
outcome [6]: inactive
Potency [7]: inactive
Potency [8]: inactive
outcome [9]: inactive
Potency [10]: inactive

ClCCBr
Potency [1]: inactive
outcome [2]: inactive
Potency [3]: inactive
outcome [4]: inactive
Potency [5]: inactive
outcome [6]: inactive
Potency [7]: inactive
Potency [8]: inactive
outcome [9]: inactive

O=S(=O)(c1ccc(Cl)cc1)c1cc(Cl)c(Cl)cc1Cl
Potency [1]: inactive
outcome [2]: inactive
Potency [3]: inactive
outcome [4]: inactive
Potency [5]: inactive
outcome [6]: inactive
Potency [7]: inactive
Potency [8]: inactive
outcome [9]: inactive

[O-][Cl+2]([O-])O
Potency [1]: inactive
outcome [2]: inactive
Potency [3]: inactive
outcome [4]: inactive
Potency [5]: inactive
outcome [6]: inactive
Potency [7]: inactive
Potency [8]: inactive
outcome [9]: inactive

CCOC(=O)c1ccccc1C(=O)OCC
Potency [1]: inactive
outcome [2]: inactive
Potency [3]: inactive
outcome [4]: inactive
Potency [5]: inactive
outcome [6]: inactive
Potency [8]: inactive
outcome [9]: inactive

CCC12COCN1COC2
Potency [1]: inactive
outcome [2]: inactive
Potency [3]: inactive
outcome [4]: inactive
Potency [5]: inactive
outcome [6]: inactive
Potency [8]: inactive
outcome [9]: inactive

CCOP(=S)(OCC)Oc1cnc2ccccc2n1
Potency [1]: inactive
outcome [2]: inactive
Potency [3]: inactive
outcome [4]: inactive
Potency [5]: inactive
outcome [6]: inactive
Potency [7]: inactive
Potency [8]: inactive
outcome [9]: inactive

CC(C)(Cl)Cl
Potency [1]: inactive
outcome [2]: inactive
Potency [3]: inactive
outcome [4]: inactive
Potency [5]: inactive
outcome [6]: inactive
Potency [7]: inactive
Potency [8]: inactive
outcome [9]: inactive

OC(O)C(Cl)(Cl)Cl
Potency [1]: inactive
outcome [2]: inactive
Potency [3]: inactive
outcome [4]: inactive
Potency [5]: inactive
outcome [6]: inactive
Potency [7]: inactive
Potency [8]: inactive
outcome [9]: inactive

CCc1cccc(C)c1N(C(=O)CCl)C(C)COC (stereo unspecified)
Potency [1]: inactive
outcome [2]: inactive
Potency [3]: inactive
outcome [4]: inactive
Potency [5]: inactive
outcome [6]: inactive
Potency [7]: inactive
Potency [8]: inactive
outcome [9]: inactive

CC(C)C#N
Potency [1]: inactive
outcome [2]: inactive
Potency [3]: inactive
outcome [4]: inactive
Potency [5]: inactive
outcome [6]: inactive
Potency [7]: inactive
Potency [8]: inactive
outcome [9]: inactive

Cc1[nH]c(=O)n(C(C)(C)C)c(=O)c1Cl
Potency [1]: inactive
outcome [2]: inactive
Potency [3]: inactive
outcome [4]: inactive
Potency [5]: inactive
outcome [6]: inactive
Potency [7]: inactive
Potency [8]: inactive
outcome [9]: inactive
Potency [10]: inactive

O=Cc1cccc(Oc2ccccc2)c1
Potency [1]: inactive
outcome [2]: inactive
Potency [3]: inactive
outcome [4]: inactive
Potency [5]: inactive
outcome [6]: inactive
Potency [7]: inactive
Potency [8]: inactive
outcome [9]: inactive

Nc1ccc(Oc2ccc(N)cc2)cc1
Potency [1]: inactive
outcome [2]: inactive
Potency [3]: inactive
outcome [4]: inactive
Potency [5]: inactive
outcome [6]: inactive
Potency [7]: inactive
Potency [8]: inactive
outcome [9]: inactive

CC(NC(C)(C)C)C(=O)c1cccc(Cl)c1 (stereo unspecified)
Potency [1]: inactive
outcome [2]: inactive
Potency [3]: inactive
outcome [4]: inactive
Potency [5]: inactive
outcome [6]: inactive
Potency [8]: inactive
outcome [9]: inactive

O=c1n(Cl)c(=O)n(Cl)c(=O)n1Cl
Potency [1]: inactive
outcome [2]: inactive
Potency [3]: inactive
outcome [4]: inactive
Potency [5]: inactive
outcome [6]: inactive
Potency [7]: inactive
Potency [8]: inactive
outcome [9]: inactive

Cc1cccc([N+](=O)[O-])c1
Potency [1]: inactive
outcome [2]: inactive
Potency [3]: inactive
outcome [4]: inactive
Potency [5]: inactive
outcome [6]: inactive
Potency [8]: inactive
outcome [9]: inactive

C1CN2CCN1CC2
Potency [1]: inactive and 21.9 µM (active)
outcome [2]: inactive
Potency [3]: inactive
outcome [4]: inactive
outcome [6]: inactive
Potency [8]: inactive
outcome [9]: inactive

O=[N+]([O-])c1ccc(Oc2ccc(Cl)cc2Cl)cc1
Potency [1]: inactive
outcome [2]: inactive
Potency [5]: inactive
outcome [6]: inactive
Potency [7]: inactive
Potency [8]: inactive
outcome [9]: inactive

CCNc1nc(NC(C)C)nc(SC)n1
Potency [1]: inactive
outcome [2]: inactive
Potency [3]: inactive
outcome [4]: inactive
Potency [5]: inactive
outcome [6]: inactive
Potency [8]: inactive
outcome [9]: inactive
Potency [10]: inactive

C#CCN(C)[C@H](C)Cc1ccccc1
Potency [1]: inactive
outcome [2]: inactive
Potency [3]: inactive
outcome [4]: inactive
Potency [5]: inactive
outcome [6]: inactive
Potency [8]: inactive
outcome [9]: inactive

Clc1ccc(Cl)cc1
Potency [1]: inactive
outcome [2]: inactive
Potency [3]: inactive
outcome [4]: inactive
Potency [5]: inactive
outcome [6]: inactive
Potency [8]: inactive
outcome [9]: inactive

CCCCN(CCCC)SN(C)C(=O)Oc1cccc2c1OC(C)(C)C2
Potency [1]: inactive
outcome [2]: inactive
Potency [5]: inactive
outcome [6]: inactive
Potency [8]: inactive
outcome [9]: inactive

CC(C)(C)OOC(=O)c1ccccc1
Potency [1]: inactive
outcome [2]: inactive
Potency [3]: inactive
Potency [5]: inactive
outcome [6]: inactive
Potency [7]: inactive
Potency [8]: inactive
outcome [9]: inactive

CCCC1COC(Cn2cncn2)(c2ccc(Cl)cc2Cl)O1 (stereo unspecified)
Potency [1]: inactive
outcome [2]: inactive
Potency [3]: 25 µM (active) and 24.5 µM (active)
Potency [5]: inactive
outcome [6]: inactive
Potency [7]: inactive
Potency [8]: inactive
outcome [9]: inactive
Potency [10]: 31.2 µM (active) and 30.6 µM (active)
